According to ChEMBL document CHEMBL3988442, “University of Dundee, Small-Polar-MMV Screening Library” (2021):

Legend:
[1] = biological target: T1, Aspartate--tRNA(Asp/Asn) ligase (Mycobacterium tuberculosis (strain ATCC 25618 / H37Rv)) (UniProt P9WFW3); experiment: Assay for Asp RNA synthetase-1 from Mycobacterium tuberculosis; format: functional; set-up: scale not given: direction of the effect not stated beside the values; details: 30 µM; also: in the data most compounds retested in dose-response had high values
T1 sequence (whole entry): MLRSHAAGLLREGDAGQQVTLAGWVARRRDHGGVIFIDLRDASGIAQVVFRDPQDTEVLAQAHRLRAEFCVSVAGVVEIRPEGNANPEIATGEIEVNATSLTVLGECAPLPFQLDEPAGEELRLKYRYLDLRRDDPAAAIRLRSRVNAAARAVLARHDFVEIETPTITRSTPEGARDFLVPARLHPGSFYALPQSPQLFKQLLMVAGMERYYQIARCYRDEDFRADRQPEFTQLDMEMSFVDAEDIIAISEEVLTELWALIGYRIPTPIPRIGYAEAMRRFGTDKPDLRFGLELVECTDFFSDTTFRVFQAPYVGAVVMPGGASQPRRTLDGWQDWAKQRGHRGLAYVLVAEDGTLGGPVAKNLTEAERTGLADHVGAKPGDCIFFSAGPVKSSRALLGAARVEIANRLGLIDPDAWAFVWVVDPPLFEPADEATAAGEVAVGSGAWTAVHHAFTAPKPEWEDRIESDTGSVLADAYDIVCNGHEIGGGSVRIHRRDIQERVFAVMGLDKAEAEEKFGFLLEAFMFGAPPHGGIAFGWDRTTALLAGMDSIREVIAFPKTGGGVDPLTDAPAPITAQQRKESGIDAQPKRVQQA

[2] = biological target: Shiga toxin 2 (Escherichia coli O157:H7) (UniProt P09385+P09386); experiment: E. coli 0.157:H7 Shiga Toxin SOP - stx2 screening assay; format: functional; set-up: scale not given: direction of the effect not stated beside the values; details: 30 µM

## O=C(Cn1ccc2ccc(Br)cc21)NCc1ccc(C(=O)O)cc1
[1]
  Percent Effect: 14.7%
[2]
  Percent Effect: -5.49%

## COc1ccc(CN2C[C@@H]3OCCN(CC4CCCO4)[C@@H]3C2)cc1 (some centres undefined)
[1]
  Percent Effect: -0.535%
[2]
  Percent Effect: -4.29%

## O=C(Cc1ccsc1)N1CCn2cc(CN3CCCC3)nc2C1
[1]
  Percent Effect: -0.684%
[2]
  Percent Effect: -12%

## Cc1ccc(C(CNCc2ccncc2)N2CCOCC2)s1 (centres undefined)
[1]
  Percent Effect: 2.18%
[2]
  Percent Effect: -29.8%

## Cn1cc(C(=O)NCc2cn3c(n2)CN(Cc2ccccn2)CC3)cn1
[1]
  Percent Effect: 6.41%
[2]
  Percent Effect: -42%

## Cc1cccc(-c2nc(C)nn2CC(=O)NC2CCCC2)c1
[1]
  Percent Effect: -5.28%
[2]
  Percent Effect: -29.1%

## CN(C)C(=O)C1CN(Cc2c[nH]cn2)CCN(C2CCOCC2)C1 (centres undefined)
[1]
  Percent Effect: 0.313%
[2]
  Percent Effect: -8.14%

## O=C(c1ccncc1)N1CCCC2(COCCN(c3ccccc3)C2)C1 (centres undefined)
[1]
  Percent Effect: 2.82%
[2]
  Percent Effect: -1.46%

## COC(=O)c1ccc(N2CCN(C(=O)c3ccncc3)C(C)C2)cc1 (centres undefined)
[1]
  Percent Effect: -2.26%
[2]
  Percent Effect: -11.4%

## Cc1ccccc1CSc1nc(N)cc(N2C[C@H](O)[C@@H](N(C)C)C2)n1
[1]
  Percent Effect: 3.57%
[2]
  Percent Effect: 14.8%

## CN(C)Cc1cc(=O)n2c(n1)CN(C(=O)Cc1ccsc1)CCC2
[1]
  Percent Effect: -1.04%
[2]
  Percent Effect: -17%

## O=C(C1CC=CC1)N1CCc2c(COCc3ccncc3)cncc2C1
[1]
  Percent Effect: -3.81%
[2]
  Percent Effect: -51.1%

## CC(NC(=O)CNCCn1cccn1)c1ccc2c(c1)CCCC2 (centres undefined)
[1]
  Percent Effect: -4.86%
[2]
  Percent Effect: -9.4%

## CCNC(=O)C1CCN(Cc2csc(-c3ccc(C)o3)n2)CC1
[1]
  Percent Effect: 6.68%
[2]
  Percent Effect: -30.3%

## CN(C)CCOCC1CN(CC2CCOCC2)Cc2nnn(C)c21 (centres undefined)
[1]
  Percent Effect: -1.11%
[2]
  Percent Effect: -12.4%

## NC(=O)CC1CCN(C(=O)CCOc2ccc(Cl)cc2)CC1
[1]
  Percent Effect: -1.03%
[2]
  Percent Effect: 32.7%

## O=C(c1cc(Cl)c2c(c1)OCO2)N1CCN(c2nccs2)CC1
[1]
  Percent Effect: -0.23%
[2]
  Percent Effect: -4.3%
